Reference: publication PMC4336329 (PLoS ONE, 2015)
Out of some 310,000 compounds screened, about 14,000 (4.5%) showed an effect of 50% or more. Effects have a minus sign here. This excerpt belongs to a sample that is enriched for strong results.

Target: human ether-à-go-go-related gene (hERG) potassium channel (human, UniProt Q12809)
Experiment: primary screen, population patch clamp on CHO cells stably expressing hERG; higher = less effect of the substance
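Note: peak tail current of the secondary pulse compared with the same well before compound.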

Sequence of human ether-à-go-go-related gene (hERG) potassium channel (Q12809 whole entry, looked up): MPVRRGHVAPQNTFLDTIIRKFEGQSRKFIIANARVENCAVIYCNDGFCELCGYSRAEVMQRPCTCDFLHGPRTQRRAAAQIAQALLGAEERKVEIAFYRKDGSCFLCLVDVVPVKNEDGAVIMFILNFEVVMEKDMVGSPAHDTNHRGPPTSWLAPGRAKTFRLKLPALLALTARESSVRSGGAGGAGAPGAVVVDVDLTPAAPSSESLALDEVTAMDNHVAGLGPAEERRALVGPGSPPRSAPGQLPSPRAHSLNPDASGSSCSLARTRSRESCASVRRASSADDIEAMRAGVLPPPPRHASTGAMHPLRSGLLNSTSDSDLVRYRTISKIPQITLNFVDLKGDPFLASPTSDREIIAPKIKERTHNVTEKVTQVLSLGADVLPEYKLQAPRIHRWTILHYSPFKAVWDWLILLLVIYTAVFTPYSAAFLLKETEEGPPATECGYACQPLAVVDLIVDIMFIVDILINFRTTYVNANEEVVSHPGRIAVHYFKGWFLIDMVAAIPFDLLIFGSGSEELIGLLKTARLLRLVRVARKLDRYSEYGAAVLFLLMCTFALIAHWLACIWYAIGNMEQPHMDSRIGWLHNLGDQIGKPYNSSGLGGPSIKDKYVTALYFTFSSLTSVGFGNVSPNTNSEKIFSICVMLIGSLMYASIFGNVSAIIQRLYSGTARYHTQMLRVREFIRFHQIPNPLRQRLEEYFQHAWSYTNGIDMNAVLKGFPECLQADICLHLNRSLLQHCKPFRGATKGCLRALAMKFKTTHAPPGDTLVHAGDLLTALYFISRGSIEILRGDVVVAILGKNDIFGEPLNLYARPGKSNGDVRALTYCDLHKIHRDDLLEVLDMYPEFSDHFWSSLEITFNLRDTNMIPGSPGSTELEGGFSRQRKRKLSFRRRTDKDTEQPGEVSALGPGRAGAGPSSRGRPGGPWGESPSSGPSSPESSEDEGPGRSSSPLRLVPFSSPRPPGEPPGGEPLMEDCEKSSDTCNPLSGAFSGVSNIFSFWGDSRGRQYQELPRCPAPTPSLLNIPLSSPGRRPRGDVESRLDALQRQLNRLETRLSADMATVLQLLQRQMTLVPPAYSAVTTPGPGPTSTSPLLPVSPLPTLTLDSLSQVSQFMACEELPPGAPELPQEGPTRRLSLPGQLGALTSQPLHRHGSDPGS

First: COc1ccc2c(CC(=O)Nc3ncc(C)s3)coc2c1
Second: COC(=O)c1ccc(COc2ccc(F)cc2)o1
The “hERG current change (%, negative = inhibition) at 10uM” value of the first is higher: 5.72% for the first, -27.4% for the second.

First: CN(C)c1ccc(C(CC(=O)O)C(=O)O)cc1 (stereo not shown)
Second: CCOc1ccc(C(=O)CCC(=O)Nc2ncccc2O)cc1
The “hERG current change (%, negative = inhibition) at 10uM” value of the first is higher: 14.4% for the first, 5.51% for the second.

First: Cc1ccccc1OCC(O)Cn1c(NCCN(C)C)nc2c1c(=O)n(C)c(=O)n2C (stereo not shown)
Second: COc1cc(/C=C2/SC(=S)N(CCC(=O)Nc3ccccc3)C2=O)cc(OC)c1OC
The “hERG current change (%, negative = inhibition) at 10uM” value of the first is lower: -20.3% for the first, 13.8% for the second.

First: CSc1cccc(NC(=O)/C=C/c2ccc(Cl)cc2)c1
Second: CC(C)(C)c1ccc(C(=O)Nc2cccnc2)cc1
The “hERG current change (%, negative = inhibition) at 10uM” value of the first is higher: -4.08% for the first, -18.7% for the second.

First: O=S(=O)(Nc1ncccn1)c1ccc(NC(=S)N2CCN(Cc3ccc(F)cc3Cl)CC2)cc1
Second: CC(=O)Nc1sc2c(c1CN1CCN(c3ccc(F)cc3)CC1)CCCC2
The “hERG current change (%, negative = inhibition) at 10uM” value of the first is higher: 22% for the first, -6.73% for the second.

Going from CNC(C)C#Cc1ccc2c(=O)c3c(OC)cccc3oc2c1 (stereo not shown) to COc1cc(C2C(C#N)=C(N)Oc3cc(N(C)C)ccc32)cc2c1OCO2 (stereo not shown), the “hERG current change (%, negative = inhibition) at 10uM” value falls from 0.579% to -6.32%.

First: O=C(Nc1ccc(Oc2cccnc2)nc1)c1ccc(C(F)(F)F)cc1
Second: CC(C)(C)c1ccc(C(=O)Nc2ccc(Oc3cccnc3)nc2)cc1
The “hERG current change (%, negative = inhibition) at 10uM” value of the first is higher: -30% for the first, -61.2% for the second.

Going from CCCCC(=Nc1ccccc1OC)C1=C(O)CC(c2ccccc2)CC1=O (stereo not shown) to Cn1nc(OCCOc2ccccc2)ccc1=O, the “hERG current change (%, negative = inhibition) at 10uM” value falls from 3.11% to -4.45%.

Going from CCN(CC)CCSc1nnc2c3cc(C)ccc3n(Cc3ccccc3)c2n1 to CCN(CC)CCSc1nnc2c3cc(F)ccc3n(Cc3ccccc3)c2n1, the “hERG current change (%, negative = inhibition) at 10uM” value rises from -79.1% to -77%.

Compared with CSc1nnc2c3cc(F)ccc3n(Cc3ccccc3)c2n1, CSc1nnc2c3cc(C)ccc3n(Cc3ccccc3)c2n1 is lower in “hERG current change (%, negative = inhibition) at 10uM” value: 13.6% for the first, 2.55% for the second.

Going from NNc1nnc2c3cc(F)ccc3n(Cc3ccccc3)c2n1 to Cc1ccc2c(c1)c1nnc(SCC(=O)Nc3cccc(Cl)c3C)nc1n2CC(=O)O, the “hERG current change (%, negative = inhibition) at 10uM” value rises from -22.4% to 19.6%.

First: O=c1cc(CNc2cc(C(F)(F)F)cc(C(F)(F)F)c2)nc2sccn12
Second: NC(=O)c1ccc(Oc2ncc(C(F)(F)F)cc2Cl)cc1
The “hERG current change (%, negative = inhibition) at 10uM” value of the first is lower: -6.36% for the first, -3.77% for the second.

With O=C(NCc1cccs1)c1ccccc1F the “hERG current change (%, negative = inhibition) at 10uM” value was -3.47%.
